Most compounds without a hit are left out; they make up all but 9.2% or so of the library.
NPC1 promoter act – activates the NPC1 promoter | Potency, µM (titrated, usually from 9.22 µM), most hits filed as activators | 320,000 compounds, 2.4% hits | AID 485313 | Huh7 NPC1 promoter luciferase reporter, 24 h; further: nearly all actives have a fitted effect of over 60% in size
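Compounds in DMSO were transferred onto Huh7 NPC1-luciferase reporter cells pre-incubated 2 h; after 24 h at 37 °C, Amplite reagent was dispensed and luminescence recorded 10 min later.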
FLuc modulator – counter-screen for miR-21 project: firefly luciferase inhibitors or activators; Potency, µM (top dose mostly 57.5 µM), actives largely listed as inhibitors; 360,000 compounds, 6.9% hits; P08659; purified FLuc, Km substrates, luminescence inhibition; further: nearly all actives have a fitted effect of over 55% in size
Target sequence (P08659 whole entry, looked up): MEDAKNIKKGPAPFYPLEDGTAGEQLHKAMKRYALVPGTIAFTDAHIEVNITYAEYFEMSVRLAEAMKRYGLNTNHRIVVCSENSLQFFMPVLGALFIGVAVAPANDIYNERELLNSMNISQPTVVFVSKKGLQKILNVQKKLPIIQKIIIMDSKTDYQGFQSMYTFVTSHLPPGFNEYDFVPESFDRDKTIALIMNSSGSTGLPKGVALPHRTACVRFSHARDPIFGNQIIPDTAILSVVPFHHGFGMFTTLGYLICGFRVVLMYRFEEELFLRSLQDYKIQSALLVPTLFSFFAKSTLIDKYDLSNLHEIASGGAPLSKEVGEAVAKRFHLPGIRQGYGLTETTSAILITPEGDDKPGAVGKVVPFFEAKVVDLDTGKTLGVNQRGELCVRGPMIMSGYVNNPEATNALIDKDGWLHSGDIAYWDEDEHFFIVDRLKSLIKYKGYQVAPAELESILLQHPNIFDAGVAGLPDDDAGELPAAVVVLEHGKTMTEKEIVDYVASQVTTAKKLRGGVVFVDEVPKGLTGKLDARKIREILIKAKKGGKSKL
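Purified P. pyralis luciferase (10nM final) with 10uM D-luciferin and 10uM ATP (Km levels) in 50mM Tris acetate pH 7.5, 10mM Mg acetate, 0.01% Tween-20, 0.05% BSA; qHTS 6-point titration, ~60 µM downward; luminescence read.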
ELG1 genotox – inducers of genotoxicity in HEK293T ELG1-luciferase cells. HEK293T ELG1-luciferase reporter, luminescence, 16 h. Potency, µM (top dose mostly 46 µM), usual class: activators. 330,000 compounds, 1.3% hits; further: nearly all actives have a fitted effect of over 60% in size
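HEK293T cells expressing luciferase-tagged ELG1 were exposed to compound or DMSO vehicle for 16 hr at 37 °C and 5% CO2. Luciferase activity was then measured with ONE-Glo after 30 min at room temperature.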
Rab9 promoter act – Rab9 promoter activation; Huh7 Rab9 promoter-luciferase reporter, luminescence, 24 h; 320,000 compounds, 2.8% hits; Potency, µM (top dose mostly 9.22 µM), usual class: activators; further: nearly all actives have a fitted effect of over 60% in size
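Stable Rab9-luc Huh7, 1500 cells/well, 2 h settle; cmpd in DMSO, 24 h, 37 °C/5% CO2; luciferase reagent 10 min RT; luminescence.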
ELG1 DNA repair – blocks ELG1-dependent DNA repair in HEK293T cells; HEK293T ELG1-luciferase reporter, luminescence, 16 h; DNA damage induced by 5-fluorouridine; Potency, µM (top dose mostly 46.1 µM), actives largely listed as inhibitors; 330,000 compounds, 2.3% hits; AID 504467; further: nearly all actives have a fitted effect of over 55% in size
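HEK293T cells expressing luciferase-tagged ELG1 (2,000/well) received 5-Fluorouridine plus compound or DMSO for 16 hr at 37 °C. Luciferase was read by ONE-Glo luminescence after 30 min at room temperature.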
SMN2 splice up – SMN2 splice variant enhancement | 210,000 compounds, 2.8% hits | HEK293 SMN2-luciferase splicing reporter, luminescence, 30-36 h | Potency, µM (highest dose often 46.1 µM), most hits filed as activators; further: nearly all actives have a fitted effect of over 55% in size
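HEK293 cells carry an SMN2 minigene-luciferase reporter in which exon 7 inclusion puts luciferase in frame. Cells were seeded at 2000 cells/well, attached for 10-12 hours, then exposed to compounds for 30-36 hours at 37C before ONE-Glo luminescence.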
Hits are given with their value; - = inactive; ? = inconclusive; . = not tested or not shown; [ ] = remark or other dose. The call rests on the fitted dose curve; in most records, active means well fitted curve in the direction sought with a large enough effect; inconclusive means small, poorly fitted or top-dose-only effect, or another doubt; inactive means no such curve, though single readings can be large; an effect the other way counts as inactive or inconclusive.

SMILES | NPC1 promoter act | FLuc modulator | ELG1 genotox | Rab9 promoter act | ELG1 DNA repair | SMN2 splice up
CSc1ccccc1C(=O)OCC(=O)Nc1ccc(N2CCOCC2)cc1 | . | . | - | . | ? | .
Cc1ccc2c(c1)sc1nc(-c3cc4cc(Cl)ccc4oc3=O)cn12 | . | - | . | . | . | .
COc1ccc(C(=O)Nc2ccc3oc(-c4ccc(F)cc4Cl)nc3c2)cc1 | . | - | . | . | . | .
CS(=O)(=O)c1nc(-c2ccc(Br)cc2)cc(-c2ccccc2)c1C#N | - | - | - | - | 16.4µM | -
CC1(c2ccccc2Br)NC(=O)N(CC(=O)N2CCc3ccccc3C2)C1=O (stereo not drawn) | . | . | - | . | - | .
Cc1ccc(-c2onc3ccc(Br)cc23)cc1 | - | ? | - | - | - | .
C=CCNC(=O)C1CC(=O)N(c2ccc(OCC(=O)Nc3ccccc3)cc2)C1 (stereo not drawn) | 2.8µM | 12µM | ? | 3.5µM | ? | 13µM
COc1cccc(NC(=O)C(=O)NCCCN2CCCC2=O)c1 | ? | 19µM | ? | - | ? | .
COc1ccccc1CNc1ccc(N2CCCCC2)cc1 | - | 15µM | ? | - | ? | -
CCOC(=O)C1CCCN(C(=O)/C(=C/c2ccco2)NC(=O)c2ccccc2)C1 (stereo not drawn) | - | - | - | - | - | .
O=C(NCC1CC1)c1ccccc1Cl | - | - | - | - | - | .
Cc1nc(-c2ccc3c(c2)CCC(=O)N3)cs1 | ? | 17µM | ? | ? | ? | .
COc1ccc(Sc2nc(-c3ccccn3)ncc2OC)cc1 | - | - | - | - | 15µM | -
Cc1nc(C)c(C(=O)N/N=C/c2c[nH]c3ccccc23)s1 | - | ? | - | - | ? | -
CCCc1ccc(-c2csc(NC(=O)C3=COCCO3)n2)cc1 | 1.1µM | . | - | 1.3µM | ? | .
COc1ccccc1C(=O)O/N=C(\N)c1ccccn1 | 1.4µM | 11µM | ? | 1.3µM | ? | .
CCOc1ccccc1NC(=S)NC(=O)c1ccco1 | - | ? | - | - | - | .
CCOc1ccc(C(=O)N[C@H](C(=O)NNC(=O)c2cccs2)C(C)C)cc1 | . | . | - | . | ? | .
COc1ccc(NC(=O)N(C)C[C@H]2Oc3ccc(NC(=O)Cc4ccccc4)cc3CC(=O)N([C@H](C)CO)C[C@H]2C)cc1 | . | . | - | . | - | .
O=C(NNC1=Nc2ccccc2SC1)c1cccc([N+](=O)[O-])c1 | - | - | - | - | 16.4µM | .
CCCn1nc(C(=O)NCC2COc3ccccc3O2)c2ccccc2c1=O (stereo not drawn) | - | - | - | - | 20.6µM | .
CCc1cccc(NC(=O)c2ccc3c(=O)n4c(nc3c2)CCCCC4)c1 | ? | 13µM | - | - | - | .
CCn1nnc(NC(=O)c2sc3ccccc3c2Cl)n1 | 2.2µM | 9.5µM | 21µM | ? | ? | 11µM
O=C(c1ccc(CSc2ccc(Cl)cc2)cc1)N1CCCC1 | - | 19µM | - | ? | - | -
COc1ccc(CNC(=O)Cn2ncn3c(cc4ccccc43)c2=O)cc1 | - | - | - | - | - | .
SMILES | NPC1 promoter act | FLuc modulator | ELG1 genotox | Rab9 promoter act | ELG1 DNA repair | SMN2 splice up
CC1CCC(NC(=O)C2(C)Cc3ccccc3C(=O)N2Cc2ccccc2Cl)CC1 (stereo not drawn) | . | - | . | . | . | -
Cc1ccnc(NC(=O)C2CC(=O)N(Cc3ccccc3)C2)c1 (stereo not drawn) | - | 6µM | 3.3µM | - | ? | .
O=C(Nc1ccccn1)C1CCCN(c2ncnc3c2nc2n3CCCCC2)C1 (stereo not drawn) | - | - | - | - | - | .
COc1cccc(NC(=O)c2sc3nc(C)c(C(=O)Nc4ccc(C)cc4C)c(-c4ccc(Br)cc4)c3c2N)c1 | . | - | . | . | . | 12.6µM
Cc1ccc(COc2ccc(/C=N/O)cc2)cc1 | ? | 5.36µM | ? | 1.26µM | ? | 10µM
Cc1oc2c(C)c3oc(=O)c(CC(=O)N4CCCCC4)c(C)c3cc2c1C | . | - | . | . | . | -
CCCOc1ccc(C2=NC(c3ccc(F)cc3)=Nc3ccc(OC)cc3N2)cc1 | . | - | . | . | . | -
COc1ccc(CC(=O)N2CCN(c3ccccn3)CC2)cc1OC | - | - | - | - | - | -
O=C(COC(=O)c1n[nH]c2ccccc12)c1cc(F)ccc1F | - | ? | - | - | - | -
COc1ccccc1-c1cc(C(=O)N/N=C/C=C/c2ccccc2[N+](=O)[O-])c2ccccc2n1 | - | - | - | - | 16µM | -
COc1ccc(OC)c(NC(=O)c2ccc(-c3csc(C)n3)cc2)c1 | - | 5.4µM | - | - | ? | .
CCC(=O)Nc1ccc2nc(C3CC3)n(Cc3ccccc3)c(=O)c2c1 | ? | ? | 8.2µM | 3.5µM | ? | ?
CCc1ccc(C(=O)NNC(=O)c2ccc3c(=O)n4c(nc3c2)CCC4)cc1 | - | - | - | - | - | .
N#Cc1ccsc1NC(=O)COC(=O)c1ccc(NC(N)=O)cc1 | 1.1µM | 5.4µM | 21µM | ? | ? | 13µM
CC1CCN(S(=O)(=O)c2cc(C(=O)N3CCN(c4ncccn4)CC3)ccc2Br)CC1 | - | - | - | - | 18µM | -[1.84 µM]
COc1cc(NC2c3ccccc3C(=O)N2c2cc(C)ccn2)cc(OC)c1OC (stereo not drawn) | - | - | ? | - | ? | -
CS(=O)(=O)C1=NN2C(=N)/C(=C\c3ccc(OC(=O)c4ccco4)cc3)C(=O)N=C2S1 | - | ? | - | - | - | .
O=C(N/N=C/C(Br)=C/c1ccccc1)C1CC1 | - | ? | - | 2.8µM | ? | .
CC(C)c1ccc(N=C2NN=C(c3cccs3)CS2)cc1 | 2µM | 6µM | ? | 0.71µM | ? | 13µM
COc1ccc(S(=O)(=O)n2nc(C)c(S(=O)(=O)N3CCC(C)CC3)c2C)cc1OC | . | - | . | . | . | .
Cc1ccc(NC(=O)CN2C(=O)COc3ccc(S(=O)(=O)N4CCCCCC4)cc32)c(C)c1 | . | - | . | . | . | .
COc1ccc(C)cc1-n1nnnc1SCc1cc(=O)n2cc(C)ccc2n1 | - | - | - | - | 18µM | -
COc1ccc(-c2nn(-c3ccccc3)cc2C(=O)NCC2CCCO2)cc1 (stereo not drawn) | - | ? | - | - | ? | .
O=C(NCc1nc2ccccc2[nH]1)c1cccc(Cl)c1 | . | - | . | . | . | -
Cn1c(COc2ccc(F)cc2)nc2ccccc21 | 2.5µM | 13µM | ? | 3.5µM | ? | .
SMILES | NPC1 promoter act | FLuc modulator | ELG1 genotox | Rab9 promoter act | ELG1 DNA repair | SMN2 splice up
COCC(=O)N1CCC[C@@]2(CCN(Cc3ccc(C#N)cc3)C2)C1 | . | . | . | . | . | -
O=C(Nc1cccc(-c2cn3c(n2)SCC3)c1)c1ccc2c(c1)OCO2 | - | 11µM | - | ? | ? | -
CCCCN(c1ccccc1)c1ncnc2c1cnn2-c1ccc(Cl)cc1 | . | 13µM | . | . | . | .
CCCCSc1ncc(C(=O)OCC)c(N)n1 | ? | 3.8µM | ? | 3.2µM | ? | 5µM
COc1ccccc1Nc1nc(Cl)nc(NC(C)(C)C)n1 | - | ? | - | - | - | -
Cc1ccc(-c2nnc(-c3ccccc3Br)o2)cc1 | 3.98µM | 0.757µM | ? | 3.98µM | ? | .
COc1ccc(CC(=O)Nc2cc(C)on2)cc1 | - | - | - | - | - | -
Cc1ccc2nc(-c3ccccc3)oc(=O)c2c1 | - | 3.79µM | - | - | - | .

From PubChem BioAssay
